High-throughput results from PubChem BioAssay.
Most compounds without a hit are left out; they make up all but 19% or so of the library.
BCR signal inh: qHTS Assay to Find Inhibitors of Chronic Active B-Cell Receptor Signaling. ABC-DLBCL IkBa-CBG/CBR reporter, luminescence ratio, 4 h. Potency, µM (doses to about 46.1 µM), without a hit: at the highest dose activity change, negative = inhibition, hits mostly inhibitors. actives 0.05% (n = 340,000). AID 493014, 2011; active means well fitted inhibition curve with a large enough effect in the signal ratio, with a control signal flat, not every such curve was filed as active; inconclusive means small, poorly fitted or top-dose-only effect, or effect the other way, or a change in a side signal; the % refers to the signal ratio;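 further: potency means the concentration at half of the fitted maximal effect; plate controls were basal doxycycline-induced cells for no effect and cells given 10 µM MG132 for full effect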
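Concentration-response series (up to 46 uM) were applied to TMD8 dual-reporter cells for 4 h at 37C with doxycycline. Green/red ratio, after filter-overlap correction, defined %Activity; red signal alone was normalised to basal cells and zero luminescence.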
MCF10A rerep: A quantitative high throughput screen for small molecules that induce DNA re-replication in MCF 10a normal breast cells | Potency, µM (highest dose often 46.1 µM), for inactives: at the top dose activity, positive = re-replication, most hits filed as activators | actives 2.9% (n = 350,000) | MCF 10A DNA re-replication, Hoechst nuclear intensity, 48 h; further: potency means the concentration at half of the fitted maximal effect; % of control where 0% means no effect; nearly all actives have a fitted effect of over 50% in size
SW480 rerep: A quantitative high throughput screen for small molecules that induce DNA re-replication in SW480 colon adenocarcinoma cells. Potency, µM (series often up to 46.1 µM), without a hit: at the highest dose re-replication activation, actives largely listed as activators. actives 1.8% (n = 340,000). SW480 DNA re-replication, Hoechst DNA content imaging, 48 h; further: potency means the concentration at half of the fitted maximal effect; % of control where 0% means no effect; nearly all actives have a fitted effect of over 55% in size
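Image-based read-out: total Hoechst fluorescence of nuclei (405 nm excitation, 500-530 nm emission), with hits raising the fraction of high-intensity nuclei. SW480 colon cells incubated 48 hr with compounds at 37 C.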
TDP1 cell noCPT: qHTS for Inhibitors of human tyrosyl-DNA phosphodiesterase 1 (TDP1): qHTS in cells in absence of CPT; AID 686978, 2013; actives 15% (n = 420,000); DT40 Tdp1-/- hTDP1 cells, no CPT, ATP luminescence, 48 h; Potency, µM (series often up to 46.2 µM), for the others: at the highest dose activity change, negative = growth inhibition, actives largely listed as inhibitors; further: potency means the concentration at half of the fitted maximal effect; on the % scale 0 is the no-effect control and ±100 the full control effect; nearly all actives have a fitted effect of over 55% in size
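Growth of hTDP1-complemented DT40 Tdp1-knockout cells is measured by ATP luminescence after at least 48 hr compound exposure at 37 °C, with DMSO substituting for the 20 nM CPT used in the parallel screen.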
IL-1B inflam inh: qHTS for Inhibitors of Inflammasome Signaling: IL-1-beta AlphaLISA Primary Screen. THP-1 LPS/ATP IL-1B secretion, AlphaLISA, 16 h; stronger effect = lower value. activity change, % at 57.5 µM. actives 4.7% (n = 360,000); in the data active means activity change below about -50%; inconclusive means mostly about -30% to -49%; further: on the % scale 0 is the no-effect control and ±100 the full control effect
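THP-1 cells pretreated 1 hr with compounds (up to 57.5 uM final), then stimulated with LPS (250 ng/mL final) plus ATP (1.25 mM final); secreted IL-1B measured by AlphaLISA after 16 hr, decreased signal indicating inhibition.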
TDP1 cell CPT: qHTS for Inhibitors of human tyrosyl-DNA phosphodiesterase 1 (TDP1): qHTS in cells in presence of CPT; Potency, µM (series often up to 46.2 µM), for inactives: top-dose activity change, negative = growth inhibition, actives largely listed as inhibitors; actives 12% (n = 420,000); chicken DT40 Tdp1-/-;hTDP1 cells + 20 nM CPT, ATP luminescence, 48 h; further: potency means the concentration at half of the fitted maximal effect; on the % scale 0 is the no-effect control and ±100 the full control effect; nearly all actives have a fitted effect of over 55% in size
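Cell growth measured by CellTiter-Glo luminescence after a minimum 48 h, 37 C compound exposure with 20 nM CPT in Tdp1-knockout DT40 cells stably expressing hTDP1, seeded 400/well; qHTS titration format.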
Active calls of the source: *; ? = inconclusive; . = not tested or not shown; [ ] = another dose, or the depositor's remark. Unless noted, the call rests on the fitted dose curve; in most records, active means well fitted curve in the direction sought with a large enough effect; inconclusive means small, poorly fitted or top-dose-only effect, or another doubt; inactive means no such curve, though single readings can be large; an effect the other way counts as inactive or inconclusive.

SMILES | BCR signal inh | MCF10A rerep | SW480 rerep | TDP1 cell noCPT | IL-1B inflam inh | TDP1 cell CPT
COc1cccc(/C=C/C(=O)NCCc2ccc(OC)c(OC)c2)c1 | 2.0% | 1.4% | -8.3% | ? | -18.3 | ?
Cc1cccc(C(=O)NNC(=O)C2CC2)c1 | 2.3% | -4.1% | -15.0% | 18.1% | 0.0 | -2.3%
NC(=O)N/N=C/c1cn(-c2ccccc2)nc1-c1cccs1 | -2.1% | 0.5% | -0.3% | ? | ? | 16.4µM*
CCOc1ccc(C(=O)OCC(=O)N2CCCC2)cc1OCC | -3.4% | -11.9% | -1.6% | -11.7% | 7.2 | 16.4%
COCCCN(C(=S)Nc1cc(Cl)cc(Cl)c1)C(C)c1ccccn1 (centres undefined) | -3.3% | ? | -17.8% | ? | 0.0 | ?
Cc1ccc([C@@H]2C[C@H]3[C@@H](CN2S(=O)(=O)c2ccc(Cl)cc2)C(=O)C[C@@H](c2ccc(C)cc2)N3S(=O)(=O)c2ccc(Cl)cc2)cc1 | . | . | . | 1.8% | -0.9 | -6.2%
CN(CCc1ccccc1)C(=O)c1cccc(NC(=O)Cc2cccc([N+](=O)[O-])c2)c1 | 0.2% | 5.5% | -3.2% | ? | ? | ?
Cc1ccc(NC(=O)Cn2nc(C)c3nn(-c4ccc(Cl)cc4)c(C)c3c2=O)cc1C | . | . | . | 14.6µM* | . | ?
Cn1c(SCC(=O)N/N=C/c2ccco2)nc2ccccc21 | -8.1% | -9.8% | -10.2% | -3.8% | -26.2 | -12.8%
CC(C)Cc1nc2oc3c(Cl)ncnc3c2c2c1CCC2 | -8.5% | ? | 4.11µM* | 18.4µM* | -101.8* | 13µM*
CN1CCN(c2ccc(S(=O)(=O)N3CCOCC3)cc2)CC1 | -20.6% | 0.4% | -2.5% | 7.4% | -3.2 | 2.4%
Cc1ccc(Nc2nc3ccccc3c(=O)[nH]2)cc1C | 20.8% | 16.0% | 0.9% | ? | 13.6 | ?
O=C(CSc1n[nH]c(-c2ccncc2)n1)Nc1ccc(Cl)c(C(=O)O)c1 | -6.9% | -3.9% | -18.7% | -1.7% | 10.2 | 3.8%
Cc1nnsc1C(=O)NC1CCCc2c1cnn2-c1ccc(C(C)(C)C)cc1 (centres undefined) | ? | ? | ? | 7.31µM* | -29.4 | 10.3µM*
CC(C)(C)[C@@H]1CCC(=O)N(CC[C@H](Sc2ccccc2)c2ccccc2)CC1 | ? | ? | -4.4% | 20.6µM* | ? | 16.4µM*
COc1cccc2sc(Nc3nnc(-c4ccccc4Cl)o3)nc12 | ? | ? | 2.59µM* | 1.46µM* | 48.9 | 1.64µM*
CC1CN(CC(O)COCc2ccc3c(c2)OCO3)CC(C)O1 (centres undefined) | 3.3% | 1.5% | 6.3% | 23.5% | 2.0 | ?
COc1ccc(CCn2c(=N)c(C(=O)N3CCN(C)CC3)cc3c(=O)n4ccccc4nc32)cc1 | 2.4% | 9.2µM* | 23.1µM* | -24.2% | -53.8* | ?
O=C(COCc1cc(-c2ccc3c(c2)OCO3)on1)NCc1ccccc1Cl | . | . | . | ? | . | -26.2%
Cc1cc(C(=O)CSc2nnc(N)s2)c(C)n1CCc1ccc(Cl)cc1 | -11.4% | 20.2% | 0.5% | ? | 17.2 | 9.2µM*
COc1ccc(NC(=O)Cn2nnnc2-c2ccccc2F)c(C)c1 | . | . | . | -1.3% | . | -6.2%
CCCCN(C(=O)CCC(=O)Nc1cc(C)on1)C(C(=O)NC1CCCC1)c1ccccc1C (centres undefined) | 5.3% | 15.4% | 0.2% | ? | -3.4 | ?
COc1ccc(CC(=O)NCCS(=O)(=O)N2CCN(c3ccccc3OC)CC2)cc1 | -10.3% | 4.7% | ? | ? | 1.1 | 29.1µM*
CCOc1cc(CNC2CCCC2)ccc1OCc1ccccc1Cl | ? | ? | 117.5% | 20.6µM* | -88.5* | 13µM*
CCN(CC(=O)Nc1c(F)cccc1F)C(=O)c1ccc(C)c(S(=O)(=O)N2CCCCC2)c1 | 2.5% | -17.3% | -196.1% | -22.8% | -20.5 | -26.2%
SMILES | BCR signal inh | MCF10A rerep | SW480 rerep | TDP1 cell noCPT | IL-1B inflam inh | TDP1 cell CPT
CC1CCCCC1NC(=O)COC(=O)c1ccc(N(C)C)cc1 (centres undefined) | -3.9% | -14.2% | -3.2%[9.22 µM] | 12.6µM* | -15.3 | ?
Cc1ccc(/C=N/NC(=O)c2c(-c3ccccc3)noc2C)c(O)c1 | 0.2% | . | . | . | . | .
O=C(NC1(Cc2ccccc2)CCN(CCCc2ccccc2)C1=O)c1ccccc1 (centres undefined) | -5.7% | ? | 0.0%[9.22 µM] | 1.16µM* | -18.1 | 0.651µM*
Cc1ccc(-n2c(=O)c3c(c4cc(C)ccc4n3C)n(CC(=O)Nc3c(C)cccc3C)c2=O)cc1 | . | . | . | -23.7% | . | -13.1%
Cc1noc(C)c1S(=O)(=O)NCCc1csc2nc(-c3ccc(F)cc3)nn12 | ? | . | . | 23.1µM* | . | 18.4µM*
Cn1c(-c2ccccc2O)cc2ccccc21 | 9.3% | 19.1% | 2.3% | 18.4µM* | 5.0 | ?
CCn1c(=O)c2sccc2n2c(CCCC(=O)Nc3ccc(Oc4ccccc4)cc3)nnc12 | . | . | . | 14.6µM* | . | ?
O=C(CN(C(=O)c1csnn1)c1ccc(Cl)cc1)NCCc1ccccc1 | 5.3% | 15.3% | 1.1% | -0.8% | -9.1 | 5.5%
CC(C)(C)NC(=O)c1ccccc1NC(=O)C1CC(=O)N(C2CCCCC2)C1 (centres undefined) | -0.9% | 0.1% | -15.7% | -5.2% | -3.0 | 2.9%
Cc1ccc(NC(=O)c2oc3ccc(S(=O)(=O)N4CCCCCC4)cc3c2C)c(C)c1 | ? | . | . | -22.3% | . | -23.9%
COc1cc(O)c(CCC(=O)c2ccc(OC)c(OC)c2)c(OC)c1 | ? | -5.0% | -1.2% | ? | -24.4 | 20.6µM*
C=C(C)COc1ccc(-c2n[nH]c(C)c2Oc2ccccc2OC)c(O)c1 | ? | ? | 25.4% | ? | -29.6 | 14.6µM*
Cc1ccccc1C(=O)Nc1ccc2c(C#N)c3nc4ccccc4nc3n2c1 | 16.5% | 6.3% | -5.6% | 20.6µM* | -0.8 | 20.6µM*
CCOc1ccc2[nH]c(=O)c(CN(CCCN3CCOCC3)C(=O)Nc3ccc(F)cc3)cc2c1 | . | -16.3% | -10.1% | 10.5% | -0.8 | -2.2%
O=S(=O)(NNc1ncc(C(F)(F)F)cc1Cl)c1ccc(F)cc1F | ? | 0.0% | -1.7% | 20.6µM* | 4.1 | ?
O=C(CSc1cn(CCNC(=O)c2ccccc2)c2ccccc12)NCc1ccco1 | ? | 11.0% | -2.2% | ? | -18.2 | 25.9µM*
Cc1ccccc1Nc1nc(Nc2ccccc2C)nc(SC2=NCCS2)n1 | ? | -3.4% | -3.3% | 20.6µM* | ? | 23.1µM*
COCCNC(=S)N(Cc1cccs1)Cc1cc2cccc(C)c2[nH]c1=O | ? | 14.6% | -2.3% | ? | -56.2* | -15.3%
COc1ccccc1CNc1cc(-c2ccccc2)nc2nncn12 | . | . | . | 16.4µM* | . | 23.1µM*
